Shown are actives, neighbours in structure and some others; about 2.1% of the full set was active somewhere.
aSyn yeast inh: alpha-synuclein toxicity inhibition in yeast; Potency, µM (top dose mostly 46.1 µM), without a hit: top-dose growth rescue (activation), actives largely listed as activators; 370,000 tested, 0.14% active; Yeast expressing alpha-synuclein, growth rescue, BacTiter-Glo, 24 h; AID 652106; also: % of control where 0% means no effect; nearly all actives have a fitted effect of over 65% in size
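Galactose-induced alpha-syn yeast (OD600=0.02, raffinose-pregrown) + pinned cpd, 24 hr, 30 deg C; growth by BacTiter-Glo luminescence. Growth restoration scores as activation.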
FUS yeast rescue: FUS proteinopathy suppression in yeast | S. cerevisiae FUS-expressing, growth rescue, OD600, 24 h | Potency, µM (top dose mostly 76.6 µM), most hits filed as activators | 390,000 tested, 0.24% active | AID 1347120;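 also: plate controls were DMSO vehicle for no effect and reference control for full effect; nearly all actives have a fitted effect of over 55% in size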
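Toxicity suppression screen in FUS-yeast. Cells induced with 2% galactose, starting OD 0.005, treated 24hr at 30C with compounds at multiple final concentrations; growth by OD600.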
TDP-43 yeast inh: TDP-43 toxicity inhibition in yeast; TDP-43 expressing yeast growth rescue, BacTiter-Glo, 24 h; Potency, µM (series often up to 46.1 µM), inactives show top-dose growth rescue (activation), usual class: activators; 410,000 tested, 1.8% active; AID 652104; also: % of control where 0% means no effect; nearly all actives have a fitted effect of over 50% in size
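Cell-based yeast growth screen: TDP-43 expression induced in galactose, inoculum OD600=0.02 after raffinose pregrowth to mid-log. Read-out BacTiter-Glo luminescence at 24 hr, 30 deg C; inhibition of toxicity seen as signal increase.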
Abeta rescue: restores growth of yeast expressing A-beta42 peptide; yeast expressing A-beta42, growth rescue, OD600, 48 h; response scale: 0% DMSO, 100% iron-clioquinol control; Potency, µM (highest dose often 46.1 µM), usual class: activators; 410,000 tested, 0.063% active; AID 1347071; also: nearly all actives have a fitted effect of over 55% in size
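Growth rescue measured by 600 nm absorbance after 48 h yeast culture at 30 C with compound. Values normalized between DMSO and an equimolar ferric chloride plus clioquinol control.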
An asterisk follows results filed as active; i = inactive; u = inconclusive; x = no result shown; [ ] = another dose, or the depositor's remark. Calls follow the shape of the dose curve; as a rule, active = well fitted curve in the direction sought with a large enough effect; inconclusive = small, poorly fitted or top-dose-only effect, or another doubt; inactive = no such curve, though single readings can be large; an effect the other way counts as inactive or inconclusive. Potency is read from the fitted curve at half-maximal effect.

SMILES	aSyn yeast inh	FUS yeast rescue	TDP-43 yeast inh	Abeta rescue
CCN1CCN(c2nnc(-n3cccc3C(=O)Nc3cccc(OC)c3)s2)CC1	x	i	-4.3%	i
COC1=C[C@H](C(=O)NC2CCN(Cc3ccccc3)CC2)C(C)C(c2ccccc2)CC1=O (stereo not given in full)	x	i	x	x
Cc1ccc(CNc2ncnc3[nH]ncc23)o1	-4.3%	x	x	x
CCCOc1ccc(C2(C(=O)O)CCCC2)cc1	12.9%	i	12.6µM*	i
Cc1ccc(OCc2ccccc2C)c([N+](=O)[O-])n1	4.1%	i	11.2µM*	i
COc1cccc(C(NC(C)=O)c2nc(-c3cccc(C(F)(F)F)c3)cs2)c1 (stereo not given)	-0.8%	i	u	i
CC(C)(C)C(=O)NC1(C(F)(F)F)C(=O)Nc2c1c(=O)[nH]c(=O)n2-c1ccccc1 (stereo not given)	x	i	4.4%	i
CC(=O)c1cc(-c2ccccc2)n(CCC(=O)Nc2nc3c(C)cccc3s2)c1C	x	i	11.6%	i
COc1cc(OC)cc(C(=O)NC(=S)NNC(=O)Cc2cccs2)c1	u	i	12.6µM*	i
CCOC(=O)c1ccc(-n2c(CCC(=O)O)ccc2-c2ccc(F)cc2)cc1	9.3%	i	12.6µM*	i
Cc1cccc(CNC(=O)c2ccc(Cn3c(=O)c4cccn4c4cccnc43)cc2)c1	x	i	32.7%	i
CN1/C(=C/C(=O)CSc2ccccc2C(=O)O)C(C)(C)c2ccccc21	8.9%	i	20µM*	u
O=c1[nH][nH]c2c1[C@H](c1ccc(Cl)cc1)O[C@H](C1CCCC1)C2	0.7%	i	17.8µM*	i
Cc1ccc2onc(CC(=O)N3CCN(c4cccc(C)c4C)CC3)c2c1	x	u	25.1µM*	i
O=C(CN1C(=O)CC(c2ccco2)Sc2ccccc21)Nc1ccc(Br)cc1 (stereo not given)	7.5%	i	4.2%	i
CC(=O)c1ccc(NC(=S)N2CCC(Cc3ccccc3)CC2)cc1	15.1%	i	25.1µM*	u
O=C(c1cc(-c2ccccc2Cl)nc2ccccc12)N1CCN(c2ccccc2O)CC1	-18.1%	i	20µM*	i
COc1cccc(-c2nnc(SCC(=O)NC3CCCCC3)o2)c1	x	i	u	i
COc1ccc(N2CCN(C(=O)c3ccc(N(C)S(=O)(=O)c4ccc(C)cc4)cc3)CC2)cc1	1.8%	u	12.6µM*	i
Cc1ccc2c(c1)c(=O)c(S(=O)(=O)c1ccc(F)cc1)cn2CC(=O)Nc1ccc2c(c1)OCO2	x	i	26.6%	i
Cc1nc([N+](=O)[O-])c(Br)n1CC(=O)c1ccc2ccccc2c1	1.2%	14.1µM*	15.8µM*	i
Cc1ccc(NC(=O)CSc2nnc(-c3cccnc3)n2Cc2ccco2)c(C)c1	x	i	x	x
COc1ccccc1-c1nnc2sc(COc3ccc(Cl)cc3)nn12	28.9%	u	17.8µM*	i
COc1cc(CNn2c(C)n[nH]c2=S)cc(Cl)c1OCc1ccc(F)cc1	-0.5%	i	8.7%	i
Cn1c(SC/C=C/c2ccccc2)nnc1-c1cccs1	16.6%	i	17.8µM*	i
SMILES	aSyn yeast inh	FUS yeast rescue	TDP-43 yeast inh	Abeta rescue
CNc1ccc(C=O)cc1Br	8.6%	x	x	x
OCCNc1ncnc2c1c(-c1ccccc1)c(-c1ccccc1)n2Cc1ccco1	12.6µM*	i	-13.8%	i
O=C1C2=C(Nc3ccccc3SC2c2ccccc2C(F)(F)F)c2ccccc21 (stereo not given)	x	i	22.2%	i
COC(=O)CN(C)C1CC(=O)N(c2ccc(Cl)cc2)C1=O (stereo not given)	2.4%	i	17.8µM*	i
Cc1nc(Cl)cc(CS(=O)(=O)c2ccc(Cl)cc2)n1	-9.2%	i	2.3%	i
CCOC(=O)N1CCN(c2nc(-c3ccc(F)cc3)cs2)CC1	-17.4%	i	20µM*	i
Cc1ccc(-n2ccnc(NCc3ccccc3)c2=O)cc1C	x	i	31.6µM*	i
COCCN1Cc2cccc(C(=O)Nc3ccc(C)c(F)c3)c2C1=O	x	i	12.6µM*	i
O=C1c2ccccc2-c2onc3ccc(N4CCCC4)c1c23	-17.8%	u	-17.2%	i
COc1ccc(Nc2nc(N)nc(CSC(=S)N3CCCCC3)n2)cc1	1.6%	i	19.7%	i
CCN(CC)C(=O)[C@H]1C[C@H](CC(=O)NCC23CC4CC(CC(C4)C2)C3)C(=O)N2CCc3c([nH]c4cc(-c5ccco5)ccc34)[C@]12C	1.2%	i	20.4%	i
O=C(Nc1ccc([N+](=O)[O-])cc1Cl)c1ccccc1O	-70.1%	x	x	x
O=[N+]([O-])c1ccc(Oc2cccc(Br)c2)c2ccncc12	6.1%	i	15.8µM*	i
COc1ccc(C=C(C(=O)c2ccccc2)c2ccccc2)cc1	1.2%	i	0.0%	i
COc1cc(OC)c(OC)cc1/C=C/c1cc[n+](C)c2ccccc12	-14.8%	x	x	x
COc1ccc(OC)c(NC(=O)CN(c2ccccc2OC)S(=O)(=O)c2ccc(C)cc2)c1	x	u	0.0%	i
O=C(Nc1ccc2nn(-c3ccccc3)nc2c1)c1ccc(-c2cccc(Cl)c2)o1	x	i	0.0%	i
Cc1nc2ccccc2nc1Nc1cccc(Cl)c1	12.8%	i	12.6µM*	u
Cc1ccc(-c2csc(NC(=O)c3c(C)noc3C)n2)s1	-8.8%	x	11.2µM*	i
Fc1ccc(CNc2ccn3nc(-c4ccccc4)cc3n2)cc1	14.9%	u	17.8µM*	u
Cc1ccc(C(=O)NC(C#N)=C(Cl)Cl)cc1	6.0%	i	11.2µM*	i
CN(Cc1cc(Cl)cc(Cl)c1)CC(C(=O)c1ccccc1)c1ccccc1 (stereo not given)	26.0%	x	12.6µM*	i
Cc1ccc(NC(=S)c2ccccc2)cc1	-2.1%	i	11.2µM*	i
CCNC(=O)C[C@H]1CC[C@H]2[C@@H](COc3ccc(NC(=O)Nc4ccccc4)cc3C(=O)N2C)O1	x	i	x	x
CC(=O)NC1CC2CCCC(C1)N2S(=O)(=O)c1cccc(F)c1 (stereo not given)	-0.7%	31.6µM*	-4.8%	i
SMILES	aSyn yeast inh	FUS yeast rescue	TDP-43 yeast inh	Abeta rescue
CCOc1ccc(S(=O)(=O)Nc2cccc(-c3ccc(OCC)nn3)c2)cc1	x	i	35.5µM*	i
Cc1c(C(=O)n2cnc3ccccc32)cccc1[N+](=O)[O-]	-1.6%	i	u	i
O=C(O)c1ccc(/C=C2\COc3ccccc3C2=O)cc1	u	i	11.2µM*	i
CCCC(=O)OC1=C(C(C)=O)N(Cc2ccccc2)S(=O)(=O)c2ccccc21	x	i	11.2µM*	i
COc1ccc(NC(=O)c2cc(-c3cc(F)ccc3OC)n[nH]2)cc1OC	-1.8%	i	35.5µM*	i
Cc1ccc2nc(-c3cccc(N)c3)oc2c1	-23.8%	i	-11.5%	i
CCOC(=O)C1=C(C)N(CC(C)C)C(=O)/C1=C\c1ccc(OCC(=O)Nc2ccccc2)cc1	4.9%	i	17.8µM*	i
